Hit rate of the full screen: of about 69,000 compounds, about 8,600 (12%) showed an effect of 50% or more. This excerpt belongs to a sample that is enriched for strong results.
tested on: Plasmodium berghei; test: Screen against P. berghei liver stage (PbLuc), transformed with Luciferase, at 10uM; format: functional, HepG2; details: tested at 10 uM

| Structure (SMILES) | INHIBITION |
| --- | --- |
| O=C(NCC(=O)N1CCc2ccccc2C1)c1ccoc1 | 26.3% |
| CCn1ncc2c1C(COC)N(C(=O)c1ccc3c(c1)OCO3)CC2 (configuration not stated) | -33% |
| COCC(=O)N1CCC2(CC1)CC(COC)N(Cc1ccccn1)C2 (configuration not stated) | 26.7% |
| CN(C)CCN1CCCC12CCN(C(=O)c1cnccn1)CC2 | 24.9% |
| Cc1ncsc1C(=O)NCCCN1CCCCCC1=O | -21.2% |
| COc1ccc(CCN(C)C2CCCN(Cc3noc(C)n3)C2)cc1 (configuration not stated) | -42.3% |
| COc1ncccc1CNC(=O)c1cc(Cl)ccn1 | -22.8% |
| Cc1nsc2ncc(C(=O)N3CCCC3c3cnn(C)c3)cc12 (configuration not stated) | 19.2% |
| O=C(CCc1ccsc1)N1CCCCC1Cn1cccn1 (configuration not stated) | -23.9% |
| Cc1nccn1Cc1cccc(CNC(=O)c2ccn(C)c(=O)c2)c1 | 53.8% |
| COc1ccc(Oc2ncccc2F)cc1CN1CCCC1 | 74.8% |
| Cc1cn[nH]c1C1COCCN1Cc1cscn1 (configuration not stated) | 25.85% |
| CN(C)C(=O)[C@@H]1CCO[C@@H]2CCN(c3ncccn3)C[C@@H]21 | 8.85% |
| COc1cccc(C(=O)Nc2ccc(OC3CCN(C)CC3)cc2)c1 | 49.2% |
| O=C(CCc1nnc2ccccn2c1=O)NCc1ccc2c(c1)OCO2 | 57% |
| CCC[C@H]1CN(Cc2cscn2)C[C@@H]1NC(=O)C1(COC)CCC1 | 48.5% |
| CNC(=O)C1(N2CCC[C@H]2C(=O)NC2CCOCC2)CCOCC1 | 15.4% |
| O=C(Cn1c(=O)n(Cc2ccco2)c2ncccc21)NC1CC1 | 39.7% |
| Cc1cc(C(=O)N(C)S(C)(=O)=O)ccc1F | 61% |
| NC(=O)c1cnc2n1CCN(C(=O)c1ccc(Cn3cccc3)cc1)C2 | 15.5% |
| COc1ccccc1-n1nc(-c2ccco2)n(CC(=O)NC(C)C)c1=O | 45.6% |
| CC(C)c1cc(C(=O)NCCc2nc(-c3ccncc3)n[nH]2)[nH]n1 | 5.7% |
| O=C(Cc1ccccc1)N1CCC2(CC1)CN(c1ncccn1)CCO2 | 50.9% |
| COCCCC(=O)NS(=O)(=O)c1ccc2c(c1)OCCCO2 | 38.6% |
| Cc1nn2cnnc2c(C)c1CCC(=O)Nc1nnc(C2CC2)s1 | -31.1% |
| COc1ccc(Cl)cc1S(=O)(=O)N(C)CC(N)=O | 23.5% |

| Structure (SMILES) | INHIBITION |
| --- | --- |
| Cn1cccc1CN1CCC2(CC1)CN(c1ccccc1)C(=O)CO2 | -19.5% |
| COc1ccc(CN2C[C@@H](OCc3csc(C)n3)[C@H]3COC[C@H]32)cc1 | -21.5% |
| O=C(CN1CCN(CCO)CC1)NCc1ccc(Cl)s1 | 53.8% |
| O=C(NC(Cc1ccsc1)c1nccs1)C1CC1 (configuration not stated) | 12.3% |
| CC(C)c1nsc(N2CCCOCC2)n1 | 61.6% |
| COc1ccccc1OCCn1c(C)c(C)oc1=O | 48.2% |
| COCCN1CCC12CCN(C(=O)c1ccc3[nH]ccc3c1)C2 (configuration not stated) | 27.6% |
| Cn1cc(C(=O)CC2CCCN2C(=O)c2ccncc2F)cn1 (configuration not stated) | 10% |
| CS(=O)(=O)NC[C@]12COC[C@H]1CN(C(=O)CC1CCCC1)C2 | 14% |
| CCOC(=O)CC(C)Nc1nc(C(C)(C)C)nc2c1cnn2C (configuration not stated) | 46.4% |
| CN(Cc1cscn1)Cc1cc2c(cc1Br)OCO2 | 31.9% |
| CCn1nc(C)c(CNC(=O)C2COc3ccccc3C2)c1C (configuration not stated) | 15.9% |
| Cc1nc(CO[C@H]2CN(C(=O)c3cnoc3C)[C@@H]3COC[C@H]23)cs1 | 24.9% |
| Cc1cc2cc(CNC3CCN(CC(=O)N(C)C)CC3)oc2cc1C | 53.9% |
| COCCN1CCC(CNc2nccc(-c3cnn(C)c3)n2)CC1 | 13.3% |
| CN1CCC(c2nccnc2Nc2cnccn2)CC1 | 9.98% |
| CC1CCN(C(=O)[C@H]2CC[C@@H]3[C@@H](CCN3Cc3nccs3)O2)CC1 | 39.5% |
| Cc1cnc(NCCCN2CCc3ccccc32)nc1 | -15.4% |
| Cc1nc(CN2CCN(C(=O)CCc3ccco3)CC2)cs1 | 42.9% |
| CO[C@@H]1CCN(Cc2ccccn2)[C@@H]2CN(Cc3ccco3)C[C@@H]21 | 20.9% |
| COC[C@@]12CCC[C@@H]1CN(C(=O)COC1CCCC1)C2 | 32.5% |
| CN(CC(C)(CO)CO)C(=O)Nc1cc(F)cc(Cl)c1 | -35.9% |
| COCCCN1CCCC1c1noc(C2CC2)n1 (configuration not stated) | 2.97% |
| Cc1cnn(Cc2cc(F)ccc2F)c1NC(=O)C1COCCO1 (configuration not stated) | 2.01% |
| CCn1ccc2ccnc(CC3CN(C(=O)c4ccc(F)cc4)C3)c21 | 16.5% |
| COc1cccc(Cn2c(C3CCNCC3)cc3cccnc32)c1 | 10.82% |

| Structure (SMILES) | INHIBITION |
| --- | --- |
| CCc1ncc(C(=O)N2C[C@@H](C)O[C@@H](C)C2)cn1 | 24.8% |
| COc1cc(C)sc1C(=O)N1CCCCC1c1ccccn1 (configuration not stated) | 47.7% |
| Cc1cccc(-c2noc(CN3CC(n4cc(C)cn4)C3)n2)c1 | 90% |
| Cn1cc(S(=O)(=O)NCc2ccsc2)cn1 | -17.8% |
| Cc1ccccc1SC1CCN(C(=O)C2CNC(=O)N2)CC1 (configuration not stated) | 12.8% |
| Cn1cc(CN2C[C@@H](N3CCCC3=O)[C@H]3OCCC[C@H]32)cn1 | 29% |
| CCCNC(=O)c1ccc(NC(=O)c2cccc(OCC)c2)cc1 | 23.5% |
| O=C(NCC1CCCO1)c1cc(-c2ccncc2)c2cnccc2n1 (configuration not stated) | -3.02% |
| CC(C)NC(=O)N1CCC(c2nnc3n2CCNC3)CC1 | 59.8% |
| N#Cc1ccc(OC2CCN(C(=O)c3ccc4c(c3)OCO4)CC2)nc1 | 40.9% |
| O=C(CCN1CCCCO1)N1CCC(CO)(CCc2ccccc2)CC1 | -29% |
| CC(=O)N1CCO[C@@H]2CN(S(=O)(=O)C3CC3)C[C@@H]2C1 | 50.3% |
| CNC(=O)NC(=O)C(C)N1CCN(c2ccc(C#N)cc2F)CC1 (configuration not stated) | 11.8% |
| O=S(=O)(Nc1cnc(N2CCCC2)nc1)c1ccc(OC(F)(F)F)cc1 | 40.1% |
| CO[C@H]1C[C@@H](O)C12CCN(CCOc1ccc(Cl)cc1)CC2 | 44.6% |
| Cc1nnc([C@@]23CCO[C@@H]2CCN(S(=O)(=O)c2cccnc2)C3)o1 | -1.36% |
| COc1ccc(CC(=O)N2CCCC(c3cc(C)[nH]n3)C2)cc1 (configuration not stated) | 28.62% |
| COCCNC(=O)c1sc(Nc2ccc(Cl)cn2)nc1C | 67.9% |
| Cn1c(-c2cc3n(n2)CCCN(CC(=O)O)C3)nc2ccccc21 | 57.1% |
| Cc1ccc(OC2CCN(CCn3cncn3)CC2)cc1 | 86.8% |
| CC(C)C[C@H](N)C(=O)N1CCSc2ccccc2C1 | 81.6% |
| Cc1cccc2nc(CN3CCCC3Cn3cccn3)cn12 (configuration not stated) | 19.4% |
| CC1(C(=O)N2CCN(c3cnccn3)CC2)CNCCO1 (configuration not stated) | 36.5% |
| COCCOc1ccccc1CNCC1COC2(CCCC2)O1 (configuration not stated) | 81.5% |
| CCc1cccc2cc(CN)c(=O)[nH]c12 | 10.365% |
| CC(=O)N1CCCN(C(=O)CCc2c(C)nc3ccnn3c2C)CC1 | 10% |

| Structure (SMILES) | INHIBITION |
| --- | --- |
| CCCN1CCC2(C1)c1ccccc1S(=O)(=O)N2C (configuration not stated) | 13.7% |
| O=S1(=O)C[C@@H]2[C@H](C1)N(Cc1ncc[nH]1)CCN2CCCc1ccccc1 | 34.275% |
| Cc1c(-c2cc(C(F)(F)F)nc(N3CCC(N)CC3)n2)cnn1C | 50.8% |
| Cc1nc(Cn2c3c(ccc2=O)CC(NC(C)C)CC3)cs1 (configuration not stated) | 13.6% |
| COC(=O)c1ccc(Cn2cccc(C(F)(F)F)c2=O)c(OC)c1 | 33.1% |
| Cc1nc(C2CCCN2CC(=O)N(C)Cc2ccsc2)no1 (configuration not stated) | 13.3% |
| Cc1cc(CN2Cc3ccccc3CC2c2nnc(C)o2)no1 (configuration not stated) | 7.67% |
| CC1=N[C@@]2(CC[C@@H]3CN(S(=O)(=O)N(C)C)C[C@@H]32)C(=O)N1CC(C)C | 7.96% |
| COc1ccccc1CCN(C)Cc1nc(N)nc(N(C)C)n1 | 34.1% |
| CC(C)N(C)Cc1cncc2c1CCN(CC1CC1)C2 | 44.8% |
| O=C(CN1C(=O)CCC1=O)NCC1(O)CCc2ccccc21 (configuration not stated) | 5.58% |
| Cc1ccc(OCCC(=O)N(C)CC(=O)Nc2cc(C)on2)c(C)c1 | 52.2% |
| O=C1N(CC2CCC2)CCCC12CCN(S(=O)(=O)c1cccnc1)C2 (configuration not stated) | -21.8% |
| c1cncc(C2COC3(CCN(CC4CCOCC4)CC3)C2)c1 (configuration not stated) | 23.3% |
| Cc1ccc(NC2CCN(C(=O)CCCn3ccnc3C)CC2)nn1 | 8.64% |
| c1cc(CCNc2ncc(-c3cnccn3)c(C3CC3)n2)ccn1 | 28.5% |
| CCC(C)c1csc(NC(=O)c2sc(-c3nnc[nH]3)nc2C)n1 (configuration not stated) | 37.8% |
| COc1ccc(CC(=O)N2CC[C@@H]3[C@H](CC2)N(C)CCS3(=O)=O)cc1 | 18.5% |
| Cc1[nH]c2ccccc2c1-c1ccnc(N[C@@H](C)CO)n1 | 85.7% |
| Cc1nccn1CCN(C)C(=O)c1cn(-c2ccccc2)nn1 | -32.6% |
| O=C1CC(c2ccncc2)C2(CCN(CC3CC3)CC2)N1 (configuration not stated) | -4.32% |
| CN1CCCCC(C2CCN(S(=O)(=O)c3cn(C)cn3)CC2)C1=O (configuration not stated) | -23.4% |
| CC(=O)Nc1ccc(CN2CCCC(c3cc4ncccc4[nH]3)C2)cc1 (configuration not stated) | 50.95% |
| COc1ncccc1C(=O)N1CC[C@]2(C[C@@H](Oc3cccnc3)CO2)C1 | 6.66% |

From ChEMBL document CHEMBL4513216, “Probing the Open Global Health Chemical Diversity Library for Multistage-Active Starting Points for Next-Generation Antimalarials” (ACS Infect Dis, 2020)
